In PubChem BioAssay (NCI) one finds growth data, which are given here for nine molecules.

Compounds without any hit were thinned out: in the full panel of roughly 83,000, 20% have a hit.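 Growth was measured after 48 h exposure to one concentration of compound in 96-well plates. Values under 10 count as active.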 A number with no mark means an inactive call. Activity calls are given as the source filed them.

Experiment in all cases: NCI-60 one-dose screen, 48 h (100 = growth as untreated, 0 = no growth, -100 = all killed)
For one experiment, the system named is EKVX NSCLC. Conditions: 10 µM unless noted.
The next experiment concerns SN12C renal. Particulars: 10 µM unless noted.
A further experiment has as its system UO-31 renal. Conditions: 10 µM unless noted.
The next experiment relates to TK-10 renal. Particulars: 10 µM unless noted.
The test system of the next experiment is ACHN renal. Particulars: 10 µM unless noted.
For a further experiment, the system named is A498 renal. Conditions: 10 µM unless noted.
In another experiment the test system is CCRF-CEM leukemia. Particulars: 10 µM unless noted.
In another experiment the test system is OVCAR-8 ovarian. Particulars: 10 µM unless noted.
Another experiment deals with OVCAR-5 ovarian. Particulars: 10 µM unless noted.
For the next experiment, the system named is OVCAR-4 ovarian. Conditions: 10 µM unless noted.
For the next experiment, the system named is SK-OV-3 ovarian. Conditions: 10 µM unless noted.
A further experiment has as its system IGROV1 ovarian. Conditions: 10 µM unless noted.
The subject of the next experiment is OVCAR-3 ovarian. Conditions: 10 µM unless noted.
For a further experiment, the system named is HS 578T breast. Particulars: 10 µM.
The next experiment has as its system NCI/ADR-RES ovarian. Conditions: 10 µM unless noted.
The subject of the next experiment is SR leukemia. Particulars: 10 µM unless noted.
For the next experiment, the system named is RPMI-8226 leukemia. Particulars: 10 µM unless noted.
The next experiment deals with MOLT-4 leukemia. Particulars: 10 µM unless noted.
In another experiment the test system is CAKI-1 renal. Conditions: 10 µM unless noted.

Take `COc1cccc(OCC(O)CN2CCN(c3ccccc3)CC2)c1` (centres undefined): the growth with EKVX NSCLC was 103%; in the experiment on SN12C renal, 105%; with UO-31 renal, 96.3%; in the experiment with TK-10 renal it was 151%; with ACHN renal it was 109%; in the experiment on A498 renal, 90.6%. For the same molecule, the growth with CCRF-CEM leukemia was 121%; with OVCAR-8 ovarian, 103%; with OVCAR-5 ovarian, 105%; with OVCAR-4 ovarian it was 97.4%; with SK-OV-3 ovarian, 106%; with IGROV1 ovarian, 107%. Further, the growth in the experiment with OVCAR-3 ovarian is 112%; in the experiment with HS 578T breast, 117%; with NCI/ADR-RES ovarian it was 100%.

On to `CCSc1ccc([C@@H]2[C@@H](N)C(=O)N2c2cc(OC)c(OC)c(OC)c2)cc1`, for which the growth is 41% with EKVX NSCLC; 49.6% in the experiment with SN12C renal; 49.4% in the experiment with UO-31 renal; 58.9% in the experiment with TK-10 renal; 50.7% in the experiment on ACHN renal; 3.94% (active) in the experiment on A498 renal. For the same molecule, the growth in the experiment with CCRF-CEM leukemia is 11.6%; with SR leukemia it was 14.4%; in the experiment on RPMI-8226 leukemia it was 18%; in the experiment on OVCAR-8 ovarian it was 32.4%; in the experiment with OVCAR-4 ovarian, 54.4%; in the experiment on SK-OV-3 ovarian it was 44%. Further, the growth in the experiment with IGROV1 ovarian was 47.9%; in the experiment with OVCAR-3 ovarian, -23.8% (active); in the experiment with HS 578T breast, 34.5%; in the experiment on NCI/ADR-RES ovarian, 3.99% (active).

As to `Cc1cc(O)c(C2=NN(c3ccc(S(N)(=O)=O)cc3)C(c3ccc(Cl)cc3)C2)c(C)c1Cl` (centres undefined), the growth was 49.7% with EKVX NSCLC; 36.1% in the experiment with SN12C renal; 66.6% in the experiment on UO-31 renal; 80% in the experiment with TK-10 renal; 58.7% with ACHN renal; 87.2% in the experiment on A498 renal. Further, the growth in the experiment on CCRF-CEM leukemia is 11.6%; with MOLT-4 leukemia it was 14.3%; with SR leukemia it was -24.1% (active); in the experiment with RPMI-8226 leukemia, -37.6% (active); in the experiment with OVCAR-8 ovarian, 5.73% (active); with OVCAR-5 ovarian, 95.2%. Moreover, the growth in the experiment with OVCAR-4 ovarian was 58.9%; in the experiment with SK-OV-3 ovarian it was 81.6%; in the experiment on IGROV1 ovarian, 20.6%; in the experiment with OVCAR-3 ovarian, 68.1%; with HS 578T breast, 71.2%; in the experiment on NCI/ADR-RES ovarian it was 80.3%.

On to `Clc1ccc2c(c1)-n1cccc1C(c1ccc3ccccc3c1)=NC2`, for which the growth is 99.5% in the experiment on EKVX NSCLC; 124% in the experiment with SN12C renal; 64.8% in the experiment on UO-31 renal; 185% in the experiment on TK-10 renal; 91.7% in the experiment with ACHN renal; 84.6% in the experiment on CCRF-CEM leukemia. The growth with OVCAR-8 ovarian was 102%; in the experiment with OVCAR-5 ovarian, 98.4%; in the experiment on OVCAR-4 ovarian it was 84.2%; in the experiment on SK-OV-3 ovarian it was 94.5%; in the experiment with IGROV1 ovarian, 61.4%; in the experiment with OVCAR-3 ovarian, 86.1%. For the same molecule, the growth was 110% with HS 578T breast and 77.8% in the experiment on NCI/ADR-RES ovarian.

Take `COc1ccc(/C=C2\Cc3c(Br)cccc3C2=O)c(OC)c1`: the growth is 59.8% in the experiment with EKVX NSCLC; 78.3% in the experiment with UO-31 renal; 90.6% with TK-10 renal; 59.8% with ACHN renal; 79.4% with CAKI-1 renal; 83.1% in the experiment with A498 renal. Moreover, the growth in the experiment with CCRF-CEM leukemia was 97.8%; with MOLT-4 leukemia it was 94.1%; in the experiment with SR leukemia, 52.2%; in the experiment on RPMI-8226 leukemia, 60.9%; with OVCAR-8 ovarian, 80.8%; in the experiment with OVCAR-5 ovarian, 85.3%. In addition, the growth in the experiment on OVCAR-4 ovarian is 72.1%; in the experiment with SK-OV-3 ovarian, 80.8%; in the experiment with IGROV1 ovarian it was 74.1%; with OVCAR-3 ovarian, 67.2%; in the experiment with HS 578T breast, 80.5%; in the experiment with NCI/ADR-RES ovarian, 50.1%.

In the case of `COc1ccc(/C(=C\c2cc(OC)c(OC)c(OC)c2)C(=O)N2CCN(c3ccccc3)CC2)cc1O`, the growth was 94.7% in the experiment with EKVX NSCLC; 93.8% with SN12C renal; 69.7% with UO-31 renal; 103% with TK-10 renal; 94% in the experiment on A498 renal; 85.5% in the experiment with CCRF-CEM leukemia. Moreover, the growth in the experiment with MOLT-4 leukemia is 91.3%; with SR leukemia, 87.7%; with RPMI-8226 leukemia, 73.5%; in the experiment on OVCAR-8 ovarian, 96.8%; in the experiment with OVCAR-5 ovarian it was 101%; with OVCAR-4 ovarian, 98.1%. In addition, the growth in the experiment with SK-OV-3 ovarian was 111%; with IGROV1 ovarian it was 102%; in the experiment on OVCAR-3 ovarian, 111%; with HS 578T breast, 87.8%; in the experiment with NCI/ADR-RES ovarian, 93.9%.

As to `CCOc1cccc(/C=N/NC(=O)c2ccc(Nc3ccnc(C(F)(F)F)c3)cc2)c1O`, the growth with EKVX NSCLC was 15.2%; with SN12C renal, 40.7%; in the experiment on UO-31 renal, -11% (active); in the experiment with ACHN renal, 3.84% (active); in the experiment with CAKI-1 renal, 13.8%; with A498 renal it was -2.13% (active). Moreover, the growth in the experiment on CCRF-CEM leukemia is -30.8% (active); in the experiment with MOLT-4 leukemia, 31.2%; in the experiment with SR leukemia, 68.7%; in the experiment on RPMI-8226 leukemia it was -23.6% (active); in the experiment with OVCAR-8 ovarian, 24.7%; in the experiment with OVCAR-5 ovarian it was 13.9%. The growth in the experiment with OVCAR-4 ovarian is 31.3%; in the experiment with SK-OV-3 ovarian it was 10.9%; with IGROV1 ovarian, -9.15% (active); with OVCAR-3 ovarian, 24.6%; in the experiment with HS 578T breast it was 11.3%; with NCI/ADR-RES ovarian, 49.3%.

Consider `CN(C)CCOc1nc2c3ccncc3cc(-c3cccc(Cl)c3)c2c2cnccc12`, for which the growth in the experiment with EKVX NSCLC is 37.4%; in the experiment on UO-31 renal, 14.9%; in the experiment with TK-10 renal it was 30.7%; in the experiment on ACHN renal, 14.5%; in the experiment on CAKI-1 renal it was 29.6%; with A498 renal it was 35.5%. The growth with CCRF-CEM leukemia was 3.4% (active); with SR leukemia it was -27.7% (active); in the experiment on RPMI-8226 leukemia, 9% (active); in the experiment on OVCAR-8 ovarian, 18.2%; in the experiment on OVCAR-5 ovarian, 58.8%; in the experiment on OVCAR-4 ovarian, 33.5%. Moreover, the growth was 46.8% in the experiment on SK-OV-3 ovarian, 45.6% in the experiment with OVCAR-3 ovarian, 54.3% in the experiment with HS 578T breast and 15.4% in the experiment with NCI/ADR-RES ovarian.

Regarding `c1ccc(-c2[nH]c3ccccc3c2-c2ccccc2)cc1`, the growth in the experiment with EKVX NSCLC was 77.1%; in the experiment on SN12C renal it was 91.8%; with UO-31 renal, 88.6%; with TK-10 renal, 107%; in the experiment with A498 renal it was 92.8%; in the experiment on CCRF-CEM leukemia, 47.6%. For the same molecule, the growth in the experiment on MOLT-4 leukemia is 66.2%; with SR leukemia, 88.6%; with RPMI-8226 leukemia, 32.6%; in the experiment on OVCAR-8 ovarian, 92%; in the experiment on OVCAR-5 ovarian, 91.8%; in the experiment on OVCAR-4 ovarian it was 78%. The growth is 95% in the experiment with SK-OV-3 ovarian; 120% in the experiment on IGROV1 ovarian; 96.1% in the experiment with OVCAR-3 ovarian; 106% in the experiment with HS 578T breast; 95.7% in the experiment with NCI/ADR-RES ovarian.
